Common to all, as to assay: DAPPL (digital affinity profiling via proximity ligation, sequencing); 10 mM Tris-HCl pH 7.5, 50 mM NaCl, 1 mM DTT, 4% glycerol, room temperature, 30 min; GST-TFs on glutathione beads, 16-mer random dsDNA library, 0.1% formaldehyde crosslink after washing; high values mean tight binding
One experiment addresses T1, FEV (Homo sapiens, UniProt Q99581 1-238).
T1 sequence: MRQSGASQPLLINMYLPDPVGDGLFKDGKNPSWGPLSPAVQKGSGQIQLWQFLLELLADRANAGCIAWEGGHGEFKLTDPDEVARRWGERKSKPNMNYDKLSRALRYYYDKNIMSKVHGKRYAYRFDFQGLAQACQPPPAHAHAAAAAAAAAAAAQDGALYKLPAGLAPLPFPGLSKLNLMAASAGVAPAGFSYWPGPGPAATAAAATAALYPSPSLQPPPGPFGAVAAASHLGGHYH
Particulars: protein: recombinant; tags: N-terminal GST; dsDNA, one strand shown. The gist of the method: (§1)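 Human transcription factors were made in yeast as GST fusions, captured on glutathione beads and barcoded with DNA. With a tag-only sample included, the pool was incubated with 200 nmole of a random double-stranded 16-mer DNA library in Tris/NaCl/DTT/glycerol buffer at room temperature for 30 min, then crosslinked with 0.1% formaldehyde after washing, ligated by proximity, amplified and sequenced. For binding signal, each hexamer's read frequency for a factor is divided by its frequency for the tag-only sample.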

The target of another experiment is ETV5 (Homo sapiens, UniProt P41161 1-510). Particulars: protein: recombinant; tags: N-terminal GST; dsDNA, one strand shown. Put shortly: as §1
A further experiment has as its target HSF1 (Homo sapiens, UniProt Q00613 1-529). Particulars: protein: recombinant; tags: N-terminal GST; chain copies: 3; dsDNA, one strand shown. Put shortly:
as §1

The target in another experiment is T2, SPIC (Homo sapiens, UniProt Q8N5J4 1-248).
T2 sequence: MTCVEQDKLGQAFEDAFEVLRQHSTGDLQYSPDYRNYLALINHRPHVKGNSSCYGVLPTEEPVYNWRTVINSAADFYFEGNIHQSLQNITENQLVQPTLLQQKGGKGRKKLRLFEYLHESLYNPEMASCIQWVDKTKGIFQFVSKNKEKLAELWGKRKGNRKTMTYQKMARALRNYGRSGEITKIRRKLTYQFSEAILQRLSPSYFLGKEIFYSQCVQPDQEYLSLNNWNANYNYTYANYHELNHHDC
Particulars: protein: recombinant; tags: N-terminal GST; dsDNA, one strand shown. Put shortly:
as §1

The target of a further experiment is ELF4 (Homo sapiens, UniProt Q99607 1-663). Particulars: protein: recombinant; tags: N-terminal GST; dsDNA, one strand shown. The gist of the method:
as §1

For a further experiment, the target named is T3, ELK4 (Homo sapiens, UniProt P28324-2 1-405).
T3 sequence: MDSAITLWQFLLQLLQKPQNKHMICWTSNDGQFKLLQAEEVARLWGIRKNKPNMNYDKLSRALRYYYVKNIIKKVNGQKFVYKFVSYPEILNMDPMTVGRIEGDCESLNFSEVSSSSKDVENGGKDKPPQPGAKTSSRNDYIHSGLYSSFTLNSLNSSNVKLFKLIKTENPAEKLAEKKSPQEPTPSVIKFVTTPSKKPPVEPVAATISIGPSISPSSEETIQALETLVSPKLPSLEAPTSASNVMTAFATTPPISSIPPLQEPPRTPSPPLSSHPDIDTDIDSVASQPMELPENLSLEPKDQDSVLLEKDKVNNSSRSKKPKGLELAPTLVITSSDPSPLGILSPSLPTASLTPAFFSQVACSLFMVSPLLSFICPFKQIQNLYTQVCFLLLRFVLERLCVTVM
Particulars: protein: recombinant; tags: N-terminal GST; dsDNA, one strand shown. The gist of the method: as §1

The target in the next experiment is T4, ETV2 (Homo sapiens, UniProt O00321 1-342).
T4 sequence: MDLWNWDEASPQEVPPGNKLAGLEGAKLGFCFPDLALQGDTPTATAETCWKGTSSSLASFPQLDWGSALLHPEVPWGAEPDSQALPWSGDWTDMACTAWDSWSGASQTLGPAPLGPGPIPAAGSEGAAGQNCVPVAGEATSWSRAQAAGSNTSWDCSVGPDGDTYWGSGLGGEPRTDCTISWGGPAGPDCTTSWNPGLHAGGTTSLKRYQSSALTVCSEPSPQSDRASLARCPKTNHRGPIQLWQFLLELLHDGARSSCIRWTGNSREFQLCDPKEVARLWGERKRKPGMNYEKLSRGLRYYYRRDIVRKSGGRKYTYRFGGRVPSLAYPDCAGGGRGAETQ
Particulars: protein: recombinant; tags: N-terminal GST; dsDNA, one strand shown. Put shortly:
as §1

The target of a further experiment is T5, ELF3 (Homo sapiens, UniProt P78545 1-371).
T5 sequence: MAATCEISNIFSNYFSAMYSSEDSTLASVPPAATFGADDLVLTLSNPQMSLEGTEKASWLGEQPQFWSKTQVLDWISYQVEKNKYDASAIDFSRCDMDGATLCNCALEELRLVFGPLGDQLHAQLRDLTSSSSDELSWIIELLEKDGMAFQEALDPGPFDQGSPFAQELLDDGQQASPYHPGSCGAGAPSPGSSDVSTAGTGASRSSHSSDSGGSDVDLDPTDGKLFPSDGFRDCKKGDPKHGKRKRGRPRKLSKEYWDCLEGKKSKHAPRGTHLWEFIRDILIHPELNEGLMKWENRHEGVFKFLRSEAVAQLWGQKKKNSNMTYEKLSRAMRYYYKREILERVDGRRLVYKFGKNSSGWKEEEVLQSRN
Particulars: protein: recombinant; tags: N-terminal GST; dsDNA, one strand shown. The gist of the method: as §1

The next experiment addresses CRX (Homo sapiens, UniProt O43186 1-299). Particulars: protein: recombinant; tags: N-terminal GST; dsDNA, one strand shown. Put shortly:
as §1

Another experiment addresses ETV1 (Homo sapiens, UniProt P50549 1-477). Particulars: protein: recombinant; tags: N-terminal GST; dsDNA, one strand shown. The gist of the method:
as §1

For the next experiment, the target named is T6, ERF (Homo sapiens, UniProt P50548 1-548).
T6 sequence: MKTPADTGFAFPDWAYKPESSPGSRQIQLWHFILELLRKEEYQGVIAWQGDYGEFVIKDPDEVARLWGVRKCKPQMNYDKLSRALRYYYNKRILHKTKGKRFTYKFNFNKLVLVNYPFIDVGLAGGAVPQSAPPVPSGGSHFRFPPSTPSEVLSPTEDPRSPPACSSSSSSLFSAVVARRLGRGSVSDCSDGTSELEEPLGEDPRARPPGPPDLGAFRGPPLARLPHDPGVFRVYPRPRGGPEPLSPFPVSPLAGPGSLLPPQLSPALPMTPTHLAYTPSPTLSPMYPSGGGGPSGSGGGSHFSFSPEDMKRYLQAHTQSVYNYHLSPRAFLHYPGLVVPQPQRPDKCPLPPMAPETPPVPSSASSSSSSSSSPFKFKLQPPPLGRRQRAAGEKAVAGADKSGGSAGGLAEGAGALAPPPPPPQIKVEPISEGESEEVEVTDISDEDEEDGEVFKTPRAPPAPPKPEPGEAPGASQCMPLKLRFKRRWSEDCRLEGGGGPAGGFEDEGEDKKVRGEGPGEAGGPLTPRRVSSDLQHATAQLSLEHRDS
Particulars: protein: recombinant; tags: N-terminal GST; dsDNA, one strand shown. Put shortly:
as §1

The target in a further experiment is T7, ETV3L (Homo sapiens, UniProt Q6ZN32 1-361).
T7 sequence: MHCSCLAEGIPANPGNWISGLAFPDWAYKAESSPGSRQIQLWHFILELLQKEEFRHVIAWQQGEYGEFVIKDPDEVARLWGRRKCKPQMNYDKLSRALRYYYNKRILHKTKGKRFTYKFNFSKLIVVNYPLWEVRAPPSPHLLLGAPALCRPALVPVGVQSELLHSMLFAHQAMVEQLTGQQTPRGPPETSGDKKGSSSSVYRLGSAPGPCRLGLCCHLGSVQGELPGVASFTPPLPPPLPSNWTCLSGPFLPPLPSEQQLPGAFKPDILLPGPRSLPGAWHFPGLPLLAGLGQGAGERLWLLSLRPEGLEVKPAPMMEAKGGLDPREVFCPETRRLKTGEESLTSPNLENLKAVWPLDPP
Particulars: protein: recombinant; tags: N-terminal GST; dsDNA, one strand shown. Put shortly: as §1

A further experiment deals with T8, ETS2 (Homo sapiens, UniProt P15036 1-469).
T8 sequence: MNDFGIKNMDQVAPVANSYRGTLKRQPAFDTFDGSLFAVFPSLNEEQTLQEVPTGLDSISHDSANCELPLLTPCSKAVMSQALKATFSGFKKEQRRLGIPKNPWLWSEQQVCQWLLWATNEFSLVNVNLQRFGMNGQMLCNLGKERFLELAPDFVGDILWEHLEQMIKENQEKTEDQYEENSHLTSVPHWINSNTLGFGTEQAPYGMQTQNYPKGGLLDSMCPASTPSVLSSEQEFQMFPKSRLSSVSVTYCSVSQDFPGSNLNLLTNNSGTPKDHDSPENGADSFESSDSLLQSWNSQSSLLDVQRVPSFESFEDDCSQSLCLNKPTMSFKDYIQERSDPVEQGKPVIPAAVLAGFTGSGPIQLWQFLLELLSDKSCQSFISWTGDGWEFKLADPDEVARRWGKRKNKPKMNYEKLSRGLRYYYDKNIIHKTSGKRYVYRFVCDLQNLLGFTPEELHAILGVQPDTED
Particulars: protein: recombinant; tags: N-terminal GST; dsDNA, one strand shown. Put shortly: as §1

The next experiment addresses T9, SPDEF (Homo sapiens, UniProt O95238 1-335).
T9 sequence: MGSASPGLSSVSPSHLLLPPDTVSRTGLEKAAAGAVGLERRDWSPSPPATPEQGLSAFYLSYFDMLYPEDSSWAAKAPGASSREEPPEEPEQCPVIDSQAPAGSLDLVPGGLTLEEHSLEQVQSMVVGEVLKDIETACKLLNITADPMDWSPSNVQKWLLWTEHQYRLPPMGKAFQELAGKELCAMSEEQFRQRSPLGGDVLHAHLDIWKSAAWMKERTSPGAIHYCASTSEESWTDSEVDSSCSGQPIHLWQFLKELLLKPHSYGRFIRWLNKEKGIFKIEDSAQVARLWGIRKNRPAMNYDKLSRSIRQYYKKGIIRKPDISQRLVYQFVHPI
Particulars: protein: recombinant; tags: N-terminal GST; dsDNA, one strand shown. Put shortly:
as §1

A further experiment concerns the target T10, ETV7 (Homo sapiens, UniProt Q9Y603 1-341).
T10 sequence: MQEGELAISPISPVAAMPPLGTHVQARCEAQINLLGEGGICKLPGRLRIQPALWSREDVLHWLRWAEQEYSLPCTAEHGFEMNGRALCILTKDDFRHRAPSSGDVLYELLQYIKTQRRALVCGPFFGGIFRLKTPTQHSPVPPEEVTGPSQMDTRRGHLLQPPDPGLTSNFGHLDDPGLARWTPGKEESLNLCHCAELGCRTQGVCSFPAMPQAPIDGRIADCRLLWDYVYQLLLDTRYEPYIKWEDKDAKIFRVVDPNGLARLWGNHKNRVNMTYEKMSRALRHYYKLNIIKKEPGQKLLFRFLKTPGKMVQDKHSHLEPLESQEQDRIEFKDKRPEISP
Particulars: protein: recombinant; tags: N-terminal GST; dsDNA, one strand shown. Put shortly:
as §1

The next experiment deals with T11, ELF5 (Homo sapiens, UniProt Q9UKW6-2 1-255).
T11 sequence: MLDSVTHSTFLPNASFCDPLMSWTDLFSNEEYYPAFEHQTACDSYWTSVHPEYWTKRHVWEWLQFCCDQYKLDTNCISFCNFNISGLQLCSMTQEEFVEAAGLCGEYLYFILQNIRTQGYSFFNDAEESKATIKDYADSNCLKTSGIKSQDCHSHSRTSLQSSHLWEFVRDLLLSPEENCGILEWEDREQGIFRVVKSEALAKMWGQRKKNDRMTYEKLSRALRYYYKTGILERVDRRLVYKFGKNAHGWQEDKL
Particulars: protein: recombinant; tags: N-terminal GST; dsDNA, one strand shown. The gist of the method: as §1

A further experiment has as its target T12, ETV3 (Homo sapiens, UniProt P41162-2 1-143).
T12 sequence: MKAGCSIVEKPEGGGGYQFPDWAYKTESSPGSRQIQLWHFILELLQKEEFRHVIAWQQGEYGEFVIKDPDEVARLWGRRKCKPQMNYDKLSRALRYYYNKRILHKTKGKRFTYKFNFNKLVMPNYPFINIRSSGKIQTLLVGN
Particulars: protein: recombinant; tags: N-terminal GST; dsDNA, one strand shown. Put shortly:
as §1

For another experiment, the target named is ETV6 (Homo sapiens, UniProt P41212 1-452). Particulars: protein: recombinant; tags: N-terminal GST; dsDNA, one strand shown. Put shortly:
as §1

HSF1, sequence (Q00613 whole entry): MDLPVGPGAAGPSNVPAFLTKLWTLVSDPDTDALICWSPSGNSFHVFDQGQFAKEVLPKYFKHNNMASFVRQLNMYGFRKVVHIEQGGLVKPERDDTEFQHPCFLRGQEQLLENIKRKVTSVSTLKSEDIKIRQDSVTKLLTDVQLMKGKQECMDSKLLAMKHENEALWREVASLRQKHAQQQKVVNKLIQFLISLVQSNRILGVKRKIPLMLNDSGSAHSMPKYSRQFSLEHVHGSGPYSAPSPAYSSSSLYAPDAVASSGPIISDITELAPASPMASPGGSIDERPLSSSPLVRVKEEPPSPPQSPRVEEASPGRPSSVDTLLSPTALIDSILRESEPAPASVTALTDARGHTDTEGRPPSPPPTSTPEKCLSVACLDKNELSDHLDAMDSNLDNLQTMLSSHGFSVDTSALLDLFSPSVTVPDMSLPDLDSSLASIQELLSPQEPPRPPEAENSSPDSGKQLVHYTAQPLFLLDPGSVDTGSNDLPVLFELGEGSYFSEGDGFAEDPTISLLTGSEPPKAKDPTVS
ETV6, sequence (P41212 whole entry): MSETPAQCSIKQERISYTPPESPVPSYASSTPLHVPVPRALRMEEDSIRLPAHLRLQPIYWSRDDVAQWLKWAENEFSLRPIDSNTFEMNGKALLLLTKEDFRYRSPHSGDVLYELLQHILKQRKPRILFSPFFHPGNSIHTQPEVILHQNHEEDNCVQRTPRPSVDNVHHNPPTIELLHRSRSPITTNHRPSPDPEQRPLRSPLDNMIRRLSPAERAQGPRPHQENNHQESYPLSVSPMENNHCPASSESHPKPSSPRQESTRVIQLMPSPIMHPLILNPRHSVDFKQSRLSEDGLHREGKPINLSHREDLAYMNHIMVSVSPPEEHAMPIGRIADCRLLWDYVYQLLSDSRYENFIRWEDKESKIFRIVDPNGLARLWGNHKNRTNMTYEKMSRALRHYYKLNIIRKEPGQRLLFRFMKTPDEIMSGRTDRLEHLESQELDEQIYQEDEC
ETV5, sequence (P41161 whole entry): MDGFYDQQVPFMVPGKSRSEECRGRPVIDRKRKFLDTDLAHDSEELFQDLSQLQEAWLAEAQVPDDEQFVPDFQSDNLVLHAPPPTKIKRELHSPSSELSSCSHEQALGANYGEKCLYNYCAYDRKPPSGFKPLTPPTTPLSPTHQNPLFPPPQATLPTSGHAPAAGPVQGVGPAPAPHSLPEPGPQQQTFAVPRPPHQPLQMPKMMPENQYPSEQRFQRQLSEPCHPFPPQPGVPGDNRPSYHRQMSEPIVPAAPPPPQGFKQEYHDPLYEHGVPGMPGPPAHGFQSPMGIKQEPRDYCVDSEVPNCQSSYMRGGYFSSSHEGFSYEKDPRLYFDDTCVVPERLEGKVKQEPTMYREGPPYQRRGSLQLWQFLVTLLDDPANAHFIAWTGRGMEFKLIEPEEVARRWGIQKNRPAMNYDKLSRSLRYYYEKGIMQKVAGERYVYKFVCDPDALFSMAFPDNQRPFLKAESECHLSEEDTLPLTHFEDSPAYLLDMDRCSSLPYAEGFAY
ETV1, sequence (P50549 whole entry): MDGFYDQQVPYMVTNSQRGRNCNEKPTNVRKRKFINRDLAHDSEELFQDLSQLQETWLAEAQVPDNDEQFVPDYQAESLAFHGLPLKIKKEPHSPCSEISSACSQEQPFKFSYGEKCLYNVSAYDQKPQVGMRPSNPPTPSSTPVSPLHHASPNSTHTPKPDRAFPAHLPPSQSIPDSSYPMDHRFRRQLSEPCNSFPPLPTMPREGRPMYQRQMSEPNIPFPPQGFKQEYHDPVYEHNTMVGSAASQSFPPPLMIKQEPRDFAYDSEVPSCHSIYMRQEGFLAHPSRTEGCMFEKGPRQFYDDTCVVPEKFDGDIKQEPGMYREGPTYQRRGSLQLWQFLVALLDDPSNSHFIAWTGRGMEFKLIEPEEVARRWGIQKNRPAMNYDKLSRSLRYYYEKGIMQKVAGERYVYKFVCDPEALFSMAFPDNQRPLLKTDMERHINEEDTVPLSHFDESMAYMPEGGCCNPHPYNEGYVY
ELF4, sequence (Q99607 whole entry): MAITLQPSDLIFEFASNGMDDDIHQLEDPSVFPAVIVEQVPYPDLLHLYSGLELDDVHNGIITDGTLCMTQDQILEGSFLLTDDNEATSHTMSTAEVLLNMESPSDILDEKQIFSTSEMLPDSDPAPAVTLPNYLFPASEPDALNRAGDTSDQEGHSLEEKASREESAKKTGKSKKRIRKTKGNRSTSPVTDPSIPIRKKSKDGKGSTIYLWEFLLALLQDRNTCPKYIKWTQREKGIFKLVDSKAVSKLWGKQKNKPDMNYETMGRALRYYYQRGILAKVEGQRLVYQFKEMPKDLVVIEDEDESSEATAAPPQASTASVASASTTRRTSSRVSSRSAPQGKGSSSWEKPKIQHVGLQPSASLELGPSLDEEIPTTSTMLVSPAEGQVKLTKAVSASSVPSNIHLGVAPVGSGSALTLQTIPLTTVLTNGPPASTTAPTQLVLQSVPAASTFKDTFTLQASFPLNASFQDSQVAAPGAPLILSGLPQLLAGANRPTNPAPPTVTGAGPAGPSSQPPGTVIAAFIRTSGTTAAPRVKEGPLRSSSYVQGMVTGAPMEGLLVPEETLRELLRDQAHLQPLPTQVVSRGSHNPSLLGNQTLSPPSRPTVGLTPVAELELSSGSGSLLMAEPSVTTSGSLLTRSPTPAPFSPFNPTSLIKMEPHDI
CRX, sequence (O43186 whole entry): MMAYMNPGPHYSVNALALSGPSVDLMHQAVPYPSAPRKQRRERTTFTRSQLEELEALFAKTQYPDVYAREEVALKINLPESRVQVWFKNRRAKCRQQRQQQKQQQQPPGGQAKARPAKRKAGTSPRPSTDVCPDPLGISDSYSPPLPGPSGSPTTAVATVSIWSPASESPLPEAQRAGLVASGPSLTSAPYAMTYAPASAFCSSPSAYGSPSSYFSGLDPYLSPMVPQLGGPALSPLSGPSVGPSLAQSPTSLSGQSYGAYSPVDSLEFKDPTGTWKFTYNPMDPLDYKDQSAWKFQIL

Consider CTACAC, for which the binding signal with FEV is 1.27 fold enrichment (6-mer frequency, TF over GST control); with ETV5, 1.26 fold enrichment (6-mer frequency, TF over GST control); with HSF1 it was 1.11 fold enrichment (6-mer frequency, TF over GST control); with SPIC it was 1.32 fold enrichment (6-mer frequency, TF over GST control); in the experiment with ELF4, 1.17 fold enrichment (6-mer frequency, TF over GST control); with ELK4, 1.23 fold enrichment (6-mer frequency, TF over GST control). For the same sequence, the binding signal in the experiment with ETV2 was 1.19 fold enrichment (6-mer frequency, TF over GST control); with ELF3, 1.39 fold enrichment (6-mer frequency, TF over GST control); with CRX, 1.05 fold enrichment (6-mer frequency, TF over GST control); with ETV1 it was 1.28 fold enrichment (6-mer frequency, TF over GST control); in the experiment with ERF it was 1.31 fold enrichment (6-mer frequency, TF over GST control); with ETV3L it was 1.4 fold enrichment (6-mer frequency, TF over GST control). Further, the binding signal in the experiment with ETS2 is 1.25 fold enrichment (6-mer frequency, TF over GST control); in the experiment with SPDEF, 1.39 fold enrichment (6-mer frequency, TF over GST control); in the experiment with ETV7, 1.25 fold enrichment (6-mer frequency, TF over GST control); with ELF5, 1.36 fold enrichment (6-mer frequency, TF over GST control); in the experiment with ETV3, 1.39 fold enrichment (6-mer frequency, TF over GST control); with ETV6, 1.36 fold enrichment (6-mer frequency, TF over GST control).

The record behind these values is publication PMC7862700, “An all-to-all approach to the identification of sequence-specific readers for epigenetic DNA modifications on cytosine”.
